Assay outcomes from PubChem BioAssay.
AGP1-GFP MLPCN: yeast TOR pathway AGP1-GFP modulation | S. cerevisiae AGP1-GFP multiplex flow cytometry, 3 h; GFP as percent of DMSO wells | GFP response vs DMSO, % at 10 µM | hit rate 0.02% among 320,000;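 active = GFP response relative to DMSO above a set limit, near screen average plus 3 SD, cut at about 150% in these data; inconclusive = fewer than 70 cells counted for the yeast strain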;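 also: median GFP channel fluorescence of the gated AGP1 strain per well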
RPL19A TOR yeast: alters RPL19A-GFP fluorescence in TOR pathway yeast screen; S. cerevisiae RPL19A-GFP strain, flow cytometry, 3 h; hits give low values; percent response vs DMSO, % at 10 µM; hit rate 0.3% among 330,000; AID 2025;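 active = percent response vs DMSO below 50%; inconclusive = fewer than 70 events counted for the yeast strain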;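 also: median channel GFP fluorescence of the barcoded RPL19A-GFP strain; lower means less RPL19A-GFP as with rapamycin TOR inhibition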
CIT2-GFP yeast: alters CIT2-GFP fluorescence in TOR pathway yeast screen. GFP response vs DMSO, % at 10 µM. hit rate 0.065% among 320,000. S. cerevisiae CIT2-GFP strain, flow cytometry, 3 h; 100 means same as DMSO wells;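 active = GFP response relative to DMSO above a set limit, near the screen mean plus 3 SD, cut at about 150% in these data; inconclusive = Fewer than 70 cells measured for a yeast strain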;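 also: ratio of well median GFP fluorescence to mean of DMSO wells on the plate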
LAP4-GFP MLPCN: alters LAP4-GFP fluorescence in TOR pathway yeast screen | S. cerevisiae LAP4-GFP multiplex, flow cytometry GFP, 3 h; median GFP as percent of DMSO wells | GFP response vs DMSO, % at 10 µM | hit rate 0.34% among 320,000 | AID 2023;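 active = GFP response vs DMSO above a set limit, about the screen mean plus 3 SD, cut at about 150% in these data; inconclusive = under 70 cell events counted for the yeast strain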
MEP2-GFP yeast: alters MEP2-GFP fluorescence in TOR pathway yeast screen | S. cerevisiae MEP2-GFP strain, flow cytometry GFP, 3 h; 100% = DMSO control level | GFP response vs DMSO, % at 10 µM | hit rate 0.51% among 330,000 | AID 2016;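 active = GFP response versus DMSO above a set limit, roughly screen mean plus 3 SD, cut at about 180% in these data; inconclusive = fewer than 70 cells counted for a yeast strain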;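 also: median GFP fluorescence of the barcode-gated MEP2-GFP cells per well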
GASC-1 inh: human JMJD2C demethylase inhibition. GST-JMJD2C(1-420) H3K9me3 demethylation, DELFIA europium. inhibition, % at 2.35 µM. hit rate 0.069% among 330,000;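 active = more than half of a compound's replicate wells show inhibition beyond 50%, single wells judged on their own value; inconclusive = some, but no more than half, of replicates pass 50% inhibition; inactive = no replicate passes 50% inhibition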;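 also: signal counts dimethyl H3K9 product captured on neutravidin plate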
Target sequence (Q9H3R0 1-420 limits assumed): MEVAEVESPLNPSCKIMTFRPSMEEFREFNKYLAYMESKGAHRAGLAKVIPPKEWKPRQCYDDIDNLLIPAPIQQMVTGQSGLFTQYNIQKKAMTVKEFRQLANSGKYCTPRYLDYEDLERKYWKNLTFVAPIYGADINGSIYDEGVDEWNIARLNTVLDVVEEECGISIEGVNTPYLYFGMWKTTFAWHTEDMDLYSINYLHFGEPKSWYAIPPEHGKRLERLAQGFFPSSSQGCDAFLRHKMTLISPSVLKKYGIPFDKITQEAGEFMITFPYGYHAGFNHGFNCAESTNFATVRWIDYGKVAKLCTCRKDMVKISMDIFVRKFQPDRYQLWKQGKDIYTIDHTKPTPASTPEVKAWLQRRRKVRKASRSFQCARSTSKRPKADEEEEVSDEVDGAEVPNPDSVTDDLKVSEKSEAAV
Large screens that a line does not name were inactive; [ ] = remark or other dose. Shown are actives, neighbours in structure and some others; about 0.97% of the full set was active somewhere.

Cc1ccc(N=Nc2ccc(O)c3ncccc23)cc1C	none
COc1ccc(C2NC(=O)c3sc4nc(C)c(C(C)=O)c(-c5ccc(Cl)cc5)c4c3N2)cc1 (centres undefined)	RPL19A TOR yeast 30.1[may fluoresce violet], CIT2-GFP yeast inconclusive, MEP2-GFP yeast 416.9[may fluoresce violet]
Cc1ccc(C)c(N2C(=N)S/C(=C\c3ccc(-c4ccccc4C(=O)O)o3)C2=O)c1	none
CCOc1ccc(NC(=O)C/C(C)=N/NC(=O)COc2ccc(Br)cc2C)cc1	CIT2-GFP yeast inconclusive, MEP2-GFP yeast 252[may fluoresce violet]
Cc1ccc(OCCN(C)C(=O)C2CCC(=O)N(CC3CCCCC3)C2)cc1 (centres undefined)	none
CCc1cccc(C)c1NC(=O)CN(C)S(=O)(=O)c1ccc(-c2ccc(=O)[nH]n2)s1	none
CCOc1ccc(/C=C/[N+](=O)[O-])c2ccccc12	AGP1-GFP MLPCN inconclusive
Cc1ccc(C2=NN(S(C)(=O)=O)C(c3cccs3)C2)cc1 (centres undefined)	none
COc1ccc2ccccc2c1/C=N/Nc1ccc(Cl)c(C(=O)O)c1	none
CCOC(=O)COc1cc(OCC(=O)OCC)c2c3c(c(=O)oc2c1)CCCC3	none
CCC12OC(=N)C(C#N)(C1C)C(C#N)(C#N)C(c1ccccc1)O2 (centres undefined)	CIT2-GFP yeast inconclusive, MEP2-GFP yeast 204[may fluoresce violet]
COc1ccc(C(=O)N/N=C/c2c[nH]c3ccccc23)cc1	AGP1-GFP MLPCN inconclusive, RPL19A TOR yeast 17[may fluoresce violet], CIT2-GFP yeast inconclusive, LAP4-GFP MLPCN inconclusive, MEP2-GFP yeast 247[may fluoresce violet]
O=C(OCc1ccc(F)cc1)c1ccc2c(c1)-c1ccccc1C2=O	RPL19A TOR yeast 43[may fluoresce violet], CIT2-GFP yeast inconclusive, MEP2-GFP yeast 263[may fluoresce violet] (no result: AGP1-GFP MLPCN)
O=c1[nH]ncc2c3ccccc3n(Cc3ccc(F)cc3)c12	AGP1-GFP MLPCN inconclusive, CIT2-GFP yeast inconclusive, MEP2-GFP yeast 235[may fluoresce violet]
Cc1cccc(OC(C)C(=O)NC2CCS(=O)(=O)C2)c1C (centres undefined)	none
CC(C)OC(=O)c1cc(NC(=S)Nc2ccc([N+](=O)[O-])cc2)cc(C(=O)OC(C)C)c1	CIT2-GFP yeast inconclusive, MEP2-GFP yeast 261.4[may fluoresce violet]
O=C(OC(c1ccc(NS(=O)(=O)c2ccccc2)cc1)(C(F)(F)F)C(F)(F)F)c1ccccc1	MEP2-GFP yeast 194
Cc1ccc(N2C(=O)c3ccccc3NC2c2ccccc2O)cc1 (centres undefined)	MEP2-GFP yeast 200.5
CCC(=O)N1CCc2cc(Br)cc(S(=O)(=O)N3CCCC(C(=O)NC(C)(C)C)C3)c21 (centres undefined)	CIT2-GFP yeast inconclusive, MEP2-GFP yeast 326.3[may fluoresce violet]
N#C/C(=C\c1ccc(N2CCOCC2)o1)c1nc2ccccc2[nH]1	none
O=[N+]([O-])/C=C/c1c(OCc2ccccc2)ccc2ccccc12	LAP4-GFP MLPCN 181
Cc1cccc(NC(=O)/C(C#N)=C/c2ccccc2Cl)n1	LAP4-GFP MLPCN 164
O=S1(=O)N=C2CCCCCN2C(c2ccc(F)cc2)N1 (centres undefined)	AGP1-GFP MLPCN inconclusive, RPL19A TOR yeast 17[may fluoresce violet], CIT2-GFP yeast inconclusive, MEP2-GFP yeast 192[may fluoresce violet]
CCOc1cc(/C=N/NC(=O)c2ccc(N(C)S(=O)(=O)c3ccccc3)cc2)ccc1OC	CIT2-GFP yeast inconclusive, MEP2-GFP yeast 515.3[may fluoresce violet]
O=C(NC1=NCCS1)c1cccc(Br)c1	CIT2-GFP yeast inconclusive, MEP2-GFP yeast 185.4[may fluoresce violet]
COC(=O)C1=CN(Cc2ccc(OC)cc2)C=C(C(=O)OC)C1c1ccsc1	CIT2-GFP yeast inconclusive, MEP2-GFP yeast 257[may fluoresce violet]
O=C(OCc1ccc(F)cc1)c1cc2ccccc2cc1O	none
COc1ccccc1N1CCN(C(=O)CSc2ccc3c(C)cc(C)nc3n2)CC1	AGP1-GFP MLPCN inconclusive, RPL19A TOR yeast 12.9[may fluoresce violet], CIT2-GFP yeast inconclusive, LAP4-GFP MLPCN inconclusive, MEP2-GFP yeast inconclusive
Cc1ccc(NS(=O)(=O)c2c(C)noc2C)cc1	none
O=C(c1ccc(S(=O)(=O)Nc2cccc(C(F)(F)F)c2)cc1)N1CCN(c2ccccc2O)CC1	none
